Assay outcomes: PubChem BioAssay, National Center for Advancing Translational Sciences (NCATS)
mIDH1 inhibitor = blocks human mutant IDH1 R132H enzyme; IDH1-R132H enzyme, NADPH consumption, diaphorase/resazurin fluorescence; actives 0.093% (n = 390,000); O75874; Potency, µM (doses to about 76.6 µM), actives largely listed as inhibitors; AID 602179; further: nearly all actives have a fitted effect of over 65% in size
Target sequence (O75874 whole entry R132H, stated change not applied): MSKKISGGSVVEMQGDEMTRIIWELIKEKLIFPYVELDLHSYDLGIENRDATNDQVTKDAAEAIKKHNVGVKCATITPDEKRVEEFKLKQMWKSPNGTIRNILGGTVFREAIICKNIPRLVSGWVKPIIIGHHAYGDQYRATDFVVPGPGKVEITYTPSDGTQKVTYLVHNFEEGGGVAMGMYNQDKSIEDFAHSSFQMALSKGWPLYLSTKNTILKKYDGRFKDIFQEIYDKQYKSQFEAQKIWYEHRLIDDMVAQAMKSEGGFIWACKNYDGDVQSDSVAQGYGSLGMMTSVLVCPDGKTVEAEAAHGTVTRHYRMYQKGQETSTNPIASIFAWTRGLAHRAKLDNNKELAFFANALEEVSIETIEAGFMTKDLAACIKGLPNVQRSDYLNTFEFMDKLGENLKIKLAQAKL
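IDH1-R132H (0.5 ug/mL) preincubated 30 min with compound, then NADPH (0.016 mM) and alpha-KG (2 mM) added; 80 min at RT, pH 7.5. Remaining NADPH coupled via diaphorase/resazurin to fluorescence (540/590 nm); concentration-response curves normalized to no-enzyme control.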
Nrf2 inh = Nrf2 pathway inhibition; A549 ARE-Fluc reporter, luciferase luminescence, 18-24 h; Potency, µM (top dose mostly 46 µM), most hits filed as inhibitors; actives 2.1% (n = 360,000); further: nearly all actives have a fitted effect of over 60% in size
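Quantitative HTS in A549 cells stably bearing an antioxidant response element-firefly luciferase construct. Inhibition of Nrf2-driven transcription was scored by luminescence after 18-24 h of compound exposure at 37 °C.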
ELG1 repair inh = ELG1-dependent DNA repair inhibition; AID 504467; actives 2.3% (n = 330,000); Potency, µM (doses to about 46.1 µM), hits mostly inhibitors; HEK293T ELG1-luciferase reporter, luminescence, 16 h; DNA damage induced by 5-fluorouridine; further: nearly all actives have a fitted effect of over 55% in size
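Cells (2,000 per well) received 5-fluorouridine plus test compound or DMSO and were incubated 16 hr at 37 °C, 5% CO2. Luciferase activity was read by luminescence 30 min after ONE-Glo addition; signal suppression marked inhibition of damage-induced ELG1 function.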
Nrf2 activator = activators of Nrf2 (ARE) signaling; actives 0.31% (n = 410,000); Potency, µM (series often up to 46.1 µM), most hits filed as activators; AREc32 ARE-luciferase reporter (MCF7-derived line), luminescence, 24 h; AID 624171; further: nearly all actives have a fitted effect of over 65% in size
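Each well held 1000 AREc32 cells, which were incubated with compound for 24 hr at 37 deg C after overnight attachment, and ARE reporter activity was quantified by firefly luciferase luminescence.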
A549 tox = kills or reduces viability of A549 cells in Nrf2 counter-screen; actives 0.16% (n = 390,000); Potency, µM (doses to about 46 µM), actives largely listed as inhibitors; A549 ARE-Fluc cells, CellTiter-Fluor viability, 18-24 h
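A549 ARE-Fluc cells in 5% FBS OPTI-MEM, 5000 cells/well, rested 2 h then exposed to compounds in concentration-response for 18-24 h at 37 °C. Viability by CellTiter-Fluor fluorescence (Ex 405/Em 525) after 30 min; luciferase luminescence (BugLite, 15 min, RT) read afterwards.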
Resorufin autofl = autofluorescence interference, mutant IDH1 hit counter-screen; shares compounds with mIDH1 inhibitor; Resorufin detection reagent fluorescence interference, cell-free; inhibition of signal, % at 51.2 µM; 750 tested, under 10 active
IDH1 WT = selectivity of mutant IDH1 inhibitors: human wild-type IDH1; AID 623995; Potency, µM (doses to about 115 µM), hits mostly inhibitors; actives 9% (n = 750); WT IDH1 enzyme, NADPH diaphorase/resazurin fluorescence; shares compounds with mIDH1 inhibitor; further: nearly all actives have a fitted effect of over 55% in size
Target sequence (O75874 whole entry, looked up): as the sequence (O75874 whole entry R132H, stated change not applied) above, with H132R counted along it
mIDH1 confirm = confirmation of human mutant IDH1 inhibitors. shares compounds with mIDH1 inhibitor. IDH1 R132H enzyme, NADPH diaphorase/resazurin fluorescence. Potency, µM (highest dose often 76.6 µM), actives largely listed as inhibitors. actives 83% (n = 750). AID 624002; further: nearly all actives have a fitted effect of over 50% in size
Of the large screens only hits and unclear results are named; the others gave an inactive call (follow-up assays come after a bar, where shown). The list is not random: actives were taken first. Their share in the collection is about 3.8%. The call rests on the fitted dose curve; in most records, active means well fitted curve in the direction sought with a large enough effect; inconclusive means small, poorly fitted or top-dose-only effect, or another doubt; inactive means no such curve, though single readings can be large; an effect the other way counts as inactive or inconclusive.

N#CC(C#N)=C1C=CC=CN1/C(=C\c1ccco1)C(=O)c1ccccc1	ELG1 repair inh inconclusive
Cc1ccc(/C(N)=N/OC(=O)c2ccc(F)cc2)cc1	Nrf2 inh inconclusive, ELG1 repair inh inconclusive
O=C(Nc1nccs1)c1ccc(Br)c(S(=O)(=O)N2CCCC2)c1	Nrf2 inh inconclusive
Cn1c(=O)n(C)c2cc([N+](=O)[O-])c(N3CCN(C(=O)c4ccccc4Cl)CC3)cc21	Nrf2 inh inconclusive, ELG1 repair inh inconclusive
CC(C)(C)OC(=O)N1CCC(c2cc(=O)n3[nH]cc(C(=O)Nc4ccc(F)c(Cl)c4)c3n2)CC1	mIDH1 inhibitor inconclusive | Resorufin autofl inactive | IDH1 WT inconclusive | mIDH1 confirm 10µM
O=C(NCCc1ccccc1)c1cnc2sc(N3CCCCCC3)nn2c1=O	none (no result: ELG1 repair inh)
O=C(CSCc1ccc(Cl)cc1)Nc1ccccc1O	Nrf2 activator inconclusive
Cn1c(=O)c2c(SCC(=O)Nc3ccccc3C(F)(F)F)nc(C3CCCC3)nc2n(C)c1=O	none (no result: Nrf2 inh, ELG1 repair inh)
CCOC(=O)c1oc2cc(OC(C)=O)ccc2c(=O)c1-c1ccc(OC)c(OC)c1	mIDH1 inhibitor 29.3µM, Nrf2 inh inconclusive | Resorufin autofl inactive | IDH1 WT inactive | mIDH1 confirm 25.1µM
C[C@H](CO)N1C[C@H](C)[C@@H](CN(C)Cc2ccc(Cl)c(Cl)c2)Oc2c(NC(=O)C3CC3)cccc2C1=O	mIDH1 inhibitor inconclusive, Nrf2 inh inconclusive, ELG1 repair inh inconclusive, A549 tox inconclusive | Resorufin autofl inactive | IDH1 WT inactive | mIDH1 confirm 25.1µM
COc1cc(C2C(C#N)=C(N)N(c3sc4c(c3C#N)CCCC4)C3=C2C(=O)CC(C)(C)C3)cc(OC)c1OC (stereo not drawn)	mIDH1 inhibitor inconclusive | Resorufin autofl inactive | IDH1 WT inactive | mIDH1 confirm 7.94µM
CC(C)Cc1nnc(NC(=O)CCC(=O)N2CCN(c3ccccc3)CC2)s1	none
S=C(Nc1cccc2ccccc12)NC1CCCCC1	mIDH1 inhibitor inconclusive, Nrf2 inh inconclusive, ELG1 repair inh inconclusive | Resorufin autofl inactive | IDH1 WT inconclusive | mIDH1 confirm inactive
COc1ccc(Nc2c3c(nc4ccc(NC(=O)/C=C/c5cc(OC)c(OC)c(OC)c5)cc24)CCCC3)cc1OC	mIDH1 inhibitor inconclusive, Nrf2 activator inconclusive, A549 tox inconclusive (no result: ELG1 repair inh) | Resorufin autofl inactive | IDH1 WT inactive | mIDH1 confirm inconclusive
O=C(NC(Nc1nc2ccc([N+](=O)[O-])cc2s1)(C(F)(F)F)C(F)(F)F)c1cccnc1	mIDH1 inhibitor inconclusive, Nrf2 inh 5.8µM, ELG1 repair inh inconclusive, A549 tox 7.3µM | Resorufin autofl inactive | IDH1 WT inactive | mIDH1 confirm 13µM
Cc1cc(C)n(-c2nc(N(c3ccccc3)c3ccccc3)nc(-n3nc(C)cc3C)n2)n1	mIDH1 inhibitor inconclusive, ELG1 repair inh 26µM, A549 tox inconclusive (no result: Nrf2 inh) | Resorufin autofl inactive | IDH1 WT inactive | mIDH1 confirm 10µM
Nc1ccc(S(=O)(=O)N2CCCN(S(=O)(=O)c3ccc4c(c3)OCCO4)CC2)cc1	none (no result: mIDH1 inhibitor, ELG1 repair inh, Nrf2 activator)
O=C(Nn1c(C2CCCCC2)nc2ccccc2c1=O)c1ccc([N+](=O)[O-])cc1	mIDH1 inhibitor inconclusive, Nrf2 inh 23µM, A549 tox inconclusive | Resorufin autofl inactive | IDH1 WT inactive | mIDH1 confirm inactive
COc1c(CC=C(C)C)cc(C2CC(=O)c3c(O)cc(O)cc3O2)cc1CC=C(C)C (stereo not drawn)	mIDH1 inhibitor 35µM, Nrf2 inh inconclusive, ELG1 repair inh inconclusive | Resorufin autofl inactive | IDH1 WT 40µM | mIDH1 confirm 25µM
C#CC(=O)N(c1cc(OC)ccc1OC)C(C(=O)NC1CCCC1)c1cccs1 (stereo not drawn)	mIDH1 inhibitor inconclusive, Nrf2 inh 10.3µM, ELG1 repair inh 23.1µM, Nrf2 activator inconclusive, A549 tox inconclusive | Resorufin autofl inactive | IDH1 WT inactive | mIDH1 confirm 44.7µM
Cc1cc(NC(=O)CCC(=O)N(c2ccc(F)cc2)C(C(=O)NC2CCCC2)c2ccccc2)no1 (stereo not drawn)	mIDH1 inhibitor inconclusive | Resorufin autofl inactive | IDH1 WT inactive | mIDH1 confirm 39.8µM
OCC[C@@H]1C[C@H](O)[C@@H](O)[C@@]2(OCCCc3cc(C(F)(F)F)ccc32)O1	none (no result: mIDH1 inhibitor, Nrf2 inh, ELG1 repair inh, A549 tox)
CC(C)=CCC/C(C)=C/CNC(=O)C[C@H]1C[C@H](C(=O)N2CCCCC2)[C@@]2(C)c3[nH]c4cc(CCC(=O)N(C)C)ccc4c3CCN2C1=O	mIDH1 inhibitor inconclusive, Nrf2 inh inconclusive, ELG1 repair inh inconclusive | Resorufin autofl inactive | IDH1 WT inactive | mIDH1 confirm 25µM
N#Cc1c2c(c(Nc3ccc(F)cc3)n3c1nc1ccccc13)CCCC2	mIDH1 inhibitor inconclusive (no result: ELG1 repair inh) | Resorufin autofl inactive | IDH1 WT inactive | mIDH1 confirm 22µM
CC[C@]12c3[nH]c4cc(-c5ccco5)ccc4c3CCN1C(=O)[C@@H](CC(=O)NC/C=C(\C)CCC=C(C)C)C[C@@H]2C(=O)N1CCN(C(=O)C2CC2)CC1	mIDH1 inhibitor 35µM, Nrf2 inh inconclusive, ELG1 repair inh inconclusive, A549 tox inconclusive | Resorufin autofl inactive | IDH1 WT inactive | mIDH1 confirm inactive
Cc1cc(Cl)ccc1OCC(=O)Nc1ccccc1C(=O)N1CCOCC1	ELG1 repair inh inconclusive
CCn1c(=O)c2cc(C(=O)N(C)c3cc(C)ccc3C)sc2c2ccccc21	mIDH1 inhibitor inconclusive (no result: ELG1 repair inh) | Resorufin autofl inactive | IDH1 WT inactive | mIDH1 confirm 20µM
FC(F)(F)c1ccncc1-c1nnnn1-c1ccc(Cl)cc1	ELG1 repair inh inconclusive
CCCn1c(C2CCCN2c2nc(-c3cccc(Br)c3)cs2)nc2ccccc21 (stereo not drawn)	mIDH1 inhibitor inconclusive | Resorufin autofl inactive | IDH1 WT inactive | mIDH1 confirm 25.1µM
Cc1ccc2nsnc2c1NC(=O)Cc1ccc(Cl)cc1	none
COc1ccc(-c2c(-c3ccc(C#N)cc3)oc(=O)c3cc(OC)c(OC)cc23)cc1	none
Cc1cc(NC(=O)CCC(=O)N(c2ccccc2)C(C(=O)NC2CCCC2)c2ccc(F)cc2)no1 (stereo not drawn)	mIDH1 inhibitor inconclusive | Resorufin autofl inactive | IDH1 WT inactive | mIDH1 confirm inconclusive
CCN(c1ccc(Cl)cc1)S(=O)(=O)c1nnc(NC(=O)c2ccccc2C)s1	none (no result: ELG1 repair inh)
O=[S+]([O-])(c1ccc2c(c1)OCCO2)N1CCN([S+](=O)([O-])c2c(O)cc(F)cc2F)CC1	none (no result: mIDH1 inhibitor, ELG1 repair inh, Nrf2 activator)
c1nc(NCc2ccc3c(c2)OCO3)c2[nH]cnc2n1	none (no result: mIDH1 inhibitor, ELG1 repair inh, Nrf2 activator)
